Some test systems named below: SR leukemia; RPMI-8226 leukemia; OVCAR-8 ovarian; OVCAR-5 ovarian; OVCAR-4 ovarian; SK-OV-3 ovarian; IGROV1 ovarian; OVCAR-3 ovarian; HS 578T breast; NCI/ADR-RES ovarian; T-47D breast; BT-549 breast; MDA-MB-435 melanoma; SW-620 colon; MCF7 breast; HCT-116 colon; HCC-2998 colon; KM12 colon.
What all share (assay): NCI-60 one-dose screen, 48 h (100 = growth as untreated, 0 = no growth, -100 = all killed)
Conditions in all cases: 10 µM unless noted

“And” between values parts separate entries of the source, which are not always exact repeats. Equal values may be shown once. The panel holds about 83,000 compounds, 20% with a hit somewhere; the sample as a whole holds those more often.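 Percent growth is the endpoint: 0 to 100 indicates growth inhibition (40 means 60% inhibition), 0 means no net growth, and negative values indicate cell death.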 The source made the active and inactive calls. How the source made its calls: active means growth percent below 10; inactive means the rest.

Consider `CC(=O)Oc1cc(C(C)C)c(OCCN(C)C)cc1C`, for which the growth was 107% (inactive) with SR leukemia; 123% (inactive) and 105% (inactive) with RPMI-8226 leukemia; -70.9% (active) and 99% (inactive) in the test with OVCAR-8 ovarian; 92.7% (inactive) in the test on OVCAR-5 ovarian; 111% (inactive) and 114% (inactive) in the test with OVCAR-4 ovarian; 115% (inactive) and 101% (inactive) in the test on SK-OV-3 ovarian. Moreover, the growth was 110% (inactive) and 112% (inactive) in the test on IGROV1 ovarian; 125% (inactive) and 119% (inactive) with OVCAR-3 ovarian; 99.2% (inactive) and 97.7% (inactive) with HS 578T breast; 99.5% (inactive) and 111% (inactive) in the test with NCI/ADR-RES ovarian; 90% (inactive) and 86.2% (inactive) in the test on T-47D breast; 119% (inactive) and 100% (inactive) in the test with BT-549 breast. For the same molecule, the growth was 99.2% (inactive) and 99.4% (inactive) with MDA-MB-435 melanoma; 104% (inactive) and 100% (inactive) in the test with SW-620 colon; 109% (inactive) and 95.7% (inactive) with MCF7 breast; 107% (inactive) and 102% (inactive) with HCT-116 colon; 99.6% (inactive) and 113% (inactive) with HCC-2998 colon; 102% (inactive) and 110% (inactive) with KM12 colon.

In the case of `CC(C)=NOC(C)C(=O)O` (stereo not drawn), the growth in the test with SR leukemia is 92% (inactive); in the test on RPMI-8226 leukemia it was 111% (inactive); with OVCAR-8 ovarian, 90.2% (inactive); in the test on OVCAR-5 ovarian, 101% (inactive); in the test on OVCAR-4 ovarian, 108% (inactive); in the test on SK-OV-3 ovarian, 115% (inactive). The growth in the test with IGROV1 ovarian was 135% (inactive); with OVCAR-3 ovarian, 114% (inactive); with HS 578T breast it was 108% (inactive); in the test on NCI/ADR-RES ovarian it was 99.6% (inactive); in the test with T-47D breast it was 107% (inactive); with BT-549 breast, 98% (inactive). For the same molecule, the growth was 97.2% (inactive) in the test with MDA-MB-435 melanoma; 103% (inactive) in the test with SW-620 colon; 97% (inactive) with MCF7 breast; 95.7% (inactive) with HCT-116 colon; 100% (inactive) with HCC-2998 colon; 114% (inactive) with KM12 colon.

Regarding `Nc1[nH][nH]c(=O)c1N=Nc1ccccc1`, the growth in the test on SR leukemia is 125% (inactive) and 98.6% (inactive); in the test on RPMI-8226 leukemia, 110% (inactive); with OVCAR-8 ovarian, 102% (inactive) and 108% (inactive); in the test with OVCAR-5 ovarian, 101% (inactive) and 109% (inactive); with OVCAR-4 ovarian, 99.6% (inactive); with SK-OV-3 ovarian, 101% (inactive) and 107% (inactive). The growth is 109% (inactive) and 104% (inactive) in the test with IGROV1 ovarian; 106% (inactive) and 111% (inactive) in the test with OVCAR-3 ovarian; 107% (inactive) and 130% (inactive) in the test with HS 578T breast; 106% (inactive) and 105% (inactive) with NCI/ADR-RES ovarian; 113% (inactive) and 102% (inactive) in the test on T-47D breast; 101% (inactive) and 133% (inactive) with BT-549 breast. In addition, the growth in the test with MDA-MB-435 melanoma was 103% (inactive) and 99.7% (inactive); in the test on SW-620 colon it was 97.5% (inactive) and 114% (inactive); with MCF7 breast, 92.9% (inactive) and 94.5% (inactive); in the test on HCT-116 colon, 104% (inactive) and 102% (inactive); in the test with HCC-2998 colon, 97.9% (inactive) and 104% (inactive); with KM12 colon, 105% (inactive) and 106% (inactive).

With `CCCC(=O)OCC(COC(=O)CCC)OC(=O)CCC`, the growth with SR leukemia was 105% (inactive); in the test on RPMI-8226 leukemia, 98.1% (inactive); with OVCAR-8 ovarian it was 101% (inactive); in the test on OVCAR-5 ovarian it was 102% (inactive); in the test on OVCAR-4 ovarian, 97.6% (inactive); in the test on SK-OV-3 ovarian it was 103% (inactive). The growth is 105% (inactive) with IGROV1 ovarian; 105% (inactive) in the test on OVCAR-3 ovarian; 98.6% (inactive) in the test on HS 578T breast; 100% (inactive) in the test with NCI/ADR-RES ovarian; 85.3% (inactive) with T-47D breast; 106% (inactive) in the test on BT-549 breast. Besides, the growth in the test on MDA-MB-435 melanoma was 106% (inactive); in the test on SW-620 colon it was 95.6% (inactive); in the test on MCF7 breast it was 93.9% (inactive); with HCT-116 colon, 98.8% (inactive); with HCC-2998 colon, 95.3% (inactive); in the test with KM12 colon, 103% (inactive).

In the case of `CCOC(=O)NC(N)=O`, the growth is 90.3% (inactive) and 108% (inactive) with SR leukemia; 101% (inactive) and 99.4% (inactive) in the test with RPMI-8226 leukemia; 102% (inactive) and 97% (inactive) with OVCAR-8 ovarian; 101% (inactive) with OVCAR-5 ovarian; 116% (inactive) and 106% (inactive) in the test on OVCAR-4 ovarian; 104% (inactive) and 114% (inactive) in the test on SK-OV-3 ovarian. In addition, the growth was 98% (inactive) and 110% (inactive) with IGROV1 ovarian; 113% (inactive) and 125% (inactive) with OVCAR-3 ovarian; 102% (inactive) and 107% (inactive) with HS 578T breast; 105% (inactive) and 107% (inactive) in the test with NCI/ADR-RES ovarian; 104% (inactive) and 107% (inactive) with T-47D breast; 96% (inactive) and 110% (inactive) in the test with BT-549 breast. Further, the growth in the test on MDA-MB-435 melanoma was 101% (inactive) and 99% (inactive); in the test with SW-620 colon, 107% (inactive) and 111% (inactive); in the test on MCF7 breast, 103% (inactive) and 107% (inactive); with HCT-116 colon it was 99.3% (inactive) and 99.5% (inactive); in the test with HCC-2998 colon it was 103% (inactive); in the test with KM12 colon it was 112% (inactive).

On to `CCOCCC(=O)O`, for which the growth was 109% (inactive) in the test with SR leukemia; 107% (inactive) in the test with RPMI-8226 leukemia; 109% (inactive) in the test on OVCAR-8 ovarian; 101% (inactive) in the test with OVCAR-5 ovarian; 104% (inactive) in the test with OVCAR-4 ovarian; 102% (inactive) in the test on SK-OV-3 ovarian. For the same molecule, the growth in the test with IGROV1 ovarian was 114% (inactive); in the test on OVCAR-3 ovarian, 115% (inactive); in the test on HS 578T breast it was 98.7% (inactive); with NCI/ADR-RES ovarian, 107% (inactive); in the test on T-47D breast, 94.1% (inactive); with BT-549 breast, 107% (inactive). Also, the growth was 108% (inactive) in the test with MDA-MB-435 melanoma; 101% (inactive) with SW-620 colon; 104% (inactive) in the test with MCF7 breast; 97.3% (inactive) with HCT-116 colon; 123% (inactive) in the test on HCC-2998 colon; 117% (inactive) in the test on KM12 colon.

For the origin of these results see PubChem BioAssay (NCI).
